Screening data from PubChem BioAssay.
ATXN2 expr inh = inhibitors of ATXN2 expression. HEK-293 ATXN2-luciferase reporter, luminescence, 24 h. AID 1745845. Potency, µM (titrated, usually from 57 µM), without a hit: top-dose activity change, negative = inhibition, actives largely listed as inhibitors. 360,000 compounds, 0.72% hits; note: % is set by controls: 0 for no effect and ±100 for the full control effect; nearly all actives have a fitted effect of over 55% in size
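qHTS (up to 57 uM final) was run with 24 h compound exposure of reporter cells at 37 °C. Each well was multiplexed: SteadyGlo luminescence measured ATXN2-luciferase expression after a fluorogenic Gly-Phe-AFC viability readout (25 uM final).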
TGFb inhibitor = inhibitors of TGF-b signaling. HepG2 CAGA-GFP TGF-b/SMAD3 reporter, GFP fluorescence, 18 h; TGF-beta stimulated, 500 pg/mL final. Potency, µM (top dose mostly 46.1 µM), inactives show top-dose activity, negative = inhibition, actives largely listed as inhibitors. 410,000 compounds, 1.2% hits. AID 588855; note: % is set by controls: 0 for no effect and ±100 for the full control effect; nearly all actives have a fitted effect of over 65% in size
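Per well, imaged GFP fluorescence of HEPG2 CAGA-GFP cells gives the signal; cells get compound, then TGF-beta (500 pg/mL final), 18 h at 37 degrees C; %Activity versus -TGF-beta and +DMSO controls.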
S2 tox = viability counter-screen for ATXN expression inhibitors; S2 cells (HEK-293 line with an ATXN2-luciferase reporter) viability, CellTiter-Fluor protease fluorescence, 24 h; 400,000 compounds, 0.49% hits; Potency, µM (doses to about 56.7 µM), usual class: cytotoxic; note: nearly all actives have a fitted effect of over 40% in size
HepG2 viability = kills HepG2 cells in TGF-b inhibitor counter-screen | 410,000 compounds, 0.76% hits | HepG2 CAGA-GFP viability, ATP luminescence, 18 h | Potency, µM (highest dose often 46.1 µM), without a hit: at the top dose activity change, negative = cytotoxicity, actives largely listed as cytotoxic
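CellTiter-Glo luminescence gave cytotoxicity after 18 hours at 37 degrees C. The cells were HepG2 CAGA-GFP in 1% FBS DMEM, stimulated with 500 pg/mL TGF-beta after compound addition. %Activity was normalised to no-cell wells (complete cell-killing) and DMSO (no toxicity), and curves were fitted and classified.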
Nrf2 inh = blocks Nrf2 signaling | AID 504444 | A549 ARE-Fluc reporter, luciferase luminescence, 18-24 h | 360,000 compounds, 2.1% hits | Potency, µM (doses to about 46 µM), for inactives: top-dose activity change, negative = inhibition, usual class: inhibitors; note: % is set by controls: 0 for no effect and ±100 for the full control effect; nearly all actives have a fitted effect of over 60% in size
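Reporter: ARE-Fluc in A549. Exposure: 18-24 h, 37 °C, 5% CO2, 5% FBS OPTI-MEM. Readouts: fluorescent cytotoxicity (CellTiter-Fluor), then luminescent Nrf2 signal after BugLite.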
A549 tox = counter-screen for Nrf2 inhibitors: cytotoxicity in A549 cells. A549 ARE-Fluc cells, CellTiter-Fluor viability, 18-24 h. Potency, µM (series often up to 46 µM), without a hit: at the top dose activity change, negative = cytotoxicity, most hits filed as inhibitors. 390,000 compounds, 0.16% hits; note: % is set by controls: 0 for no effect and ±100 for the full control effect
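Cytotoxicity counterscreen: CellTiter-Fluor fluorescence was measured in A549 ARE_Fluc cells after 18-24 h of compound exposure in a concentration series. The subsequent BugLite luminescent read reports ARE-luciferase activity.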
Starred values were filed as active, the others as inactive; i = inactive; ? = inconclusive; nt = not tested or not shown; [ ] = dose if it differs, or a comment. Shown are actives, neighbours in structure and some others; about 3.8% of the full set was active somewhere. Calls come from the whole dose curve; as a rule, active = well fitted curve in the direction sought with a large enough effect; inconclusive = small, poorly fitted or top-dose-only effect, or another doubt; inactive = no such curve, though single readings can be large; an effect the other way counts as inactive or inconclusive. Potency is the fitted concentration of half-maximal effect.

SMILES	ATXN2 expr inh	TGFb inhibitor	S2 tox	HepG2 viability	Nrf2 inh	A549 tox
O=C(NCc1ccccc1)c1ccc2c(c1)sc1nc(-c3ccc(F)cc3)cn12	nt	1.6%	nt	8.0%	15.5%	13.8%
Cc1oc2ccc(O)c(CN3CCCCCC3)c2c1C(=O)Nc1cccc(C(F)(F)F)c1	nt	?	nt	12.6µM*	8.5%	-3.1%
COc1cc(OC)c(S(=O)(=O)Nc2ccc(C(=O)O)cc2)cc1S(=O)(=O)Nc1ccc(C(=O)O)cc1	21.0%	-1.1%	i	12.4%	0.5%	-0.8%
O=C(Nc1ccc(Br)cc1)c1ccc(F)c(S(=O)(=O)NCc2cccs2)c1	-23.2%	?	i	-11.9%	11.6µM*	-3.2%
Cc1ccc(NS(=O)(=O)c2cccc(C(=O)NCC3CCCO3)c2)cc1 (stereo unspecified)	-7.3%	12.1%	i	17.9%	20.6µM*	-1.0%
Oc1ccc(N=Cc2ccc(OCc3ccccc3)cc2)cc1	nt	11.2µM*	?	-106.4%	?	?
CCCCNC(=O)[C@@H]1CC=C[C@@H]2CCN(Cc3ccc(Cl)c(Cl)c3)C(=O)[C@@H]21	-23.6%	7.94µM*	?	-27.0%	?	?
CN(C)c1ccc(/C=C\C=C/c2ccnc3ccccc23)cc1	nt	8.91µM*	nt	-31.8%	nt	nt
CN(C)CCCN(C(=O)CCc1ccccc1)c1nc2ccc(Br)cc2s1	25.1µM*	15.8µM*	?	-101.9%	-26.2%	2.5%
COc1ccc(-n2ccnc2SCC(=O)NC2CCCC2)cc1	7.6%	-6.5%	i	3.2%	4.7%	3.2%
CCc1ccc(CNC(=O)C2CCN(c3nnc(-n4c(C)ccc4C)s3)CC2)cc1	nt	nt	nt	-34.8%	?	-1.5%
O=C(NC(c1ccc(F)cc1)c1ccc2ccccc2n1)C1CCN(CCOc2ccc(F)cc2)CC1 (stereo unspecified)	28.2µM*	11.2µM*	15.8µM*	15.8µM*	nt	nt
CCC1CSC(=Nc2ccc(C)cc2)N1C(=O)CN1C(=O)NC2(CCCC2)C1=O (stereo unspecified)	-20.9%	-19.6%	?	-9.3%	?	-10.9%
CCC(=O)c1ccc(OCc2ccccc2)c(OC)c1	74.1%	-28.4%	i	0.8%	?	0.0%
O=C(C1CC1)N1N=C(c2ccc(Cl)cc2)CC1(O)C(F)(F)F (stereo unspecified)	-27.1%	?	i	-34.4%	0.8%	7.0%
Cc1cc(S(=O)(=O)NCCC2=CCCCC2)ccc1Br	-10.4%	?	i	-29.5%	?	-10.6%
Cc1ccc(NC(=O)COC(=O)c2cccc3c2C(=O)c2ccccc2C3=O)c(C)c1	?	-1.7%	?	9.1%	?	-1.0%
CCCNC(=O)C(Cc1ccc(I)cc1)NC(=O)c1ccc(C#N)cc1 (stereo unspecified)	-10.1%	12.6%	?	3.1%	-5.6%	-5.5%
O=C(CCNc1ccc(Cc2ccncc2)cc1)c1cccc([N+](=O)[O-])c1	-29.7%	-8.9%	i	-13.1%	14.6µM*	-8.1%
Cc1ccccc1-c1noc(C(C)NC(=O)c2ccco2)n1 (stereo unspecified)	-1.5%	?	i	18.1%	-29.3%	-4.0%
O=C(NCc1nnnn1-c1ccc(F)cc1)c1ccc([N+](=O)[O-])o1	20.7%	14.1µM*	i	-180.3%	-13.6%	-14.1%
CC(C)(C)c1ccc(C(=O)CCCSC2=C(C#N)C(c3ccco3)C3=C(CCCC3=O)N2)cc1 (stereo unspecified)	-23.2%	-22.2%	?	-5.5%	20.6µM*	20.6µM*
CCCSc1nsc(NC(=O)CC)n1	1.2%	?	i	-20.2%	3.2%	-5.0%
COc1ccc(-c2cc(CC3(C(=O)O)CCN(C(=O)OC(C)(C)C)CC3)on2)c(OC)c1	4.2%	7.6%	i	21.6%	-3.5%	0.4%
COCC1CCCN(Cc2cn(Cc3ccccc3)nc2-c2cc3ccccc3o2)C1 (stereo unspecified)	-30.7%	12.6µM*	?	-24.4%	-4.3%	-10.0%
SMILES	ATXN2 expr inh	TGFb inhibitor	S2 tox	HepG2 viability	Nrf2 inh	A549 tox
CSCC[C@@H](C(=O)NCCCCCCCCCCC(=O)N1CCN(C(=O)OC(C)(C)C)CC1)n1cc(CCO)nn1	?	-27.3%	?	-7.2%	?	1.6%
CC1=C(c2ccc(Cl)cc2)S(=O)(=O)N=C1N1CCN(c2cccc(C)c2)C(C)C1 (stereo unspecified)	nt	-3.6%	nt	-14.2%	23.1µM*	-3.9%
CCC(C)NC(=O)c1cn(CC)c2cc(N3CCN(C(=O)c4ccco4)CC3)c(F)cc2c1=O (stereo unspecified)	-16.9%	-19.8%	i	-26.8%	-1.6%	-3.0%
COc1ccc(Cn2c(SCc3ccc(C(=O)NC(C)C)cc3)nc3cccnc32)cc1	-7.4%	-28.8%	i	-42.5%	?	-0.6%
O=C(Nc1nnc(S(=O)(=O)N2CCc3ccccc32)s1)c1cccc(Cl)c1	?	7.94µM*	i	-46.4%	?	0.8%
O=C(Nc1cccc(-c2nc3ccccc3o2)c1)c1ccc(N2C(=O)C3C4C=CC(C4)C3C2=O)cc1 (stereo unspecified)	-18.7%	-2.9%	i	-16.9%	9.2µM*	?
CCn1c2ccccc2c(=O)c2ccccc21	-8.0%[11.3 µM]	-13.0%	nt	-14.6%	?	?
O=C1NC(c2ccccc2)=C(c2nc3ccccc3s2)C(c2ccc(F)cc2)N1 (stereo unspecified)	?	?	i	-37.1%	16.4µM*	?
CC(C)NC(=O)c1ccc(COc2cc(Cl)ccc2Cl)o1	-12.8%	-5.7%	i	-13.5%	21.5%	11.2%
OC1CCCN(c2c3c(nc4cc(-c5cccc(Cl)c5)nn24)CCC3)C1 (stereo unspecified)	13.0%	?	i	-33.7%	4.61µM*	-28.0%
O=C(NCC(c1cccnc1)N1CCOCC1)C(=O)Nc1ccc(F)cc1 (stereo unspecified)	6.2%	14.0%	i	-0.6%	23.1µM*	-6.1%
Cc1ccccc1-c1nc(CS(=O)(=O)CC(=O)NCCc2ccccc2)c(C)o1	-6.3%	14.1µM*	i	-13.7%	?	4.8%
O=C(COc1ccc(/C=N/NC(=O)C(=O)N2CCCCCC2)cc1)Nc1ccccc1Cl	4.9%	-7.4%	i	10.4%	-5.8%	0.4%
Cc1nc(C)n(CC(=O)N2CCOc3ccc(CN4CCN(C)C[C@@H]4c4ccccc4)cc3C2)n1	nt	nt	i	nt	nt	nt
CC(=O)Nc1ccc(-c2nc3cc(Cl)ccc3o2)cc1	63.0%	11.2µM*	i	-37.6%	?	8.5%
